Results published in PMC7862700, “An all-to-all approach to the identification of sequence-specific readers for epigenetic DNA modifications on cytosine”.

Key:
Experiment in all cases: DAPPL (digital affinity profiling via proximity ligation, sequencing); 10 mM Tris-HCl pH 7.5, 50 mM NaCl, 1 mM DTT, 4% glycerol, room temperature, 30 min; GST-TFs on glutathione beads, 16-mer random dsDNA library, 0.1% formaldehyde crosslink after washing; high values mean tight binding
Conditions in all cases: protein: recombinant; tags: N-terminal GST; dsDNA, one strand shown
FLI1 = target: T1, FLI1 (Homo sapiens, UniProt Q01543 1-452)
T1 sequence: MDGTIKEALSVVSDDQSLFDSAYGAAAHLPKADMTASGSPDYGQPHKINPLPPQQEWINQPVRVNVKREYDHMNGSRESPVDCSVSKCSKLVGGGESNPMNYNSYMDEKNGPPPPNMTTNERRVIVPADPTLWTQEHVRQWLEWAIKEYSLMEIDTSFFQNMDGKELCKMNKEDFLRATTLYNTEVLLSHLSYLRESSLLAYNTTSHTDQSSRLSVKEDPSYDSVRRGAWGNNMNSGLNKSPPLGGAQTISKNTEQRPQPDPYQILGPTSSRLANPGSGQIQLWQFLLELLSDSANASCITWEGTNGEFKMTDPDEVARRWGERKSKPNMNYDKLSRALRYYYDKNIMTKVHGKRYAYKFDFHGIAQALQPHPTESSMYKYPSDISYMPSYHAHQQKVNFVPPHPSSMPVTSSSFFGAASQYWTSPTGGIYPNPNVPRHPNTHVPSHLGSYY
How it was run: (§1)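 Beads coated with glutathione captured GST-fused human transcription factors that had been expressed in yeast, and the factors were then given DNA barcodes and pooled with a tag-only sample. The pools were incubated with 200 nmole of a random double-stranded 16-mer DNA library in Tris/NaCl/DTT/glycerol buffer for 30 min at room temperature, washed, crosslinked with 0.1% formaldehyde and proximity-ligated with BsaI/T4 ligase at 37 °C for 1 h. PCR amplification and Illumina NextSeq500 sequencing came last. Binding signal is each hexamer's read frequency for a factor divided by its frequency for the tag-only sample.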

ELK1 = target: T2, ELK1 (Homo sapiens, UniProt P19419 1-428)
T2 sequence: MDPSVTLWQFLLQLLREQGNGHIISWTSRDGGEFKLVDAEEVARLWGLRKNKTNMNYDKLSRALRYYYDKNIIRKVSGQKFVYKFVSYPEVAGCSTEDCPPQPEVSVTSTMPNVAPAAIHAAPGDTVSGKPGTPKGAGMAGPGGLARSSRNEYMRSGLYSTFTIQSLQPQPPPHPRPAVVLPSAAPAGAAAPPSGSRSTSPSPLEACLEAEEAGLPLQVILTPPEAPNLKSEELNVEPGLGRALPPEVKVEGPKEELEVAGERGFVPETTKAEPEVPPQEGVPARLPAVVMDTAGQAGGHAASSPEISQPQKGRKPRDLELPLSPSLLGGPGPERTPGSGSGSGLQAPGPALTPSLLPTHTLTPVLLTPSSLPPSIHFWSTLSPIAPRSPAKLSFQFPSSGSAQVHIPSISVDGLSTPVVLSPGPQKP
How it was run: as §1

GABPA = target: T3, GABPA (Homo sapiens, UniProt Q06546 1-454)
T3 sequence: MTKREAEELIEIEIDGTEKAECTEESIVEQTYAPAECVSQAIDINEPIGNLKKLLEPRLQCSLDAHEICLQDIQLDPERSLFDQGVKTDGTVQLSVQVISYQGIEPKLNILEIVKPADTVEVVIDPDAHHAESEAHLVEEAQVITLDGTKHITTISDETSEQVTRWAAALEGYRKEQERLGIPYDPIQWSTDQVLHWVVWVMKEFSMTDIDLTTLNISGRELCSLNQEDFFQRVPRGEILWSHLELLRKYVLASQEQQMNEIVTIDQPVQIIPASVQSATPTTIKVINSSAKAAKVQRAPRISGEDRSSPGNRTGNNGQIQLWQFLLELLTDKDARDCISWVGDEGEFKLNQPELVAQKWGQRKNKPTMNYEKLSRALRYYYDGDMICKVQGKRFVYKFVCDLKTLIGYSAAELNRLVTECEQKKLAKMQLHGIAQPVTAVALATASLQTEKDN
How it was run: as §1

ERG = target: T4, ERG (Homo sapiens, UniProt P11308 1-479)
T4 sequence: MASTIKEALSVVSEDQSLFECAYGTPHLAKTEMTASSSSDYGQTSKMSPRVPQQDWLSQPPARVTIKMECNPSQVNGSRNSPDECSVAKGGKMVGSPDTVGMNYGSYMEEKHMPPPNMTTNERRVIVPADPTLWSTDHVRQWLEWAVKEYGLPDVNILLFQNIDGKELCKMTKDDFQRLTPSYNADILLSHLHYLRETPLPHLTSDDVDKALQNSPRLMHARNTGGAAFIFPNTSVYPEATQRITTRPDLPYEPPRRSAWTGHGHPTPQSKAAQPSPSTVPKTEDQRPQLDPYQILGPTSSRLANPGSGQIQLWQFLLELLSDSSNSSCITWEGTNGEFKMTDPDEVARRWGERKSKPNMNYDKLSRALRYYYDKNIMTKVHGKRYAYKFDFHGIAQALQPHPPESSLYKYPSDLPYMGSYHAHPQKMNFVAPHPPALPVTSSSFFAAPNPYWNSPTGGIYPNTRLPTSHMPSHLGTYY
How it was run: as §1

ELF1 = ELF1 (Homo sapiens, UniProt P32519 1-619)
How it was run: as §1

EHF = target: T5, EHF (Homo sapiens, UniProt Q9NZC4 1-300)
T5 sequence: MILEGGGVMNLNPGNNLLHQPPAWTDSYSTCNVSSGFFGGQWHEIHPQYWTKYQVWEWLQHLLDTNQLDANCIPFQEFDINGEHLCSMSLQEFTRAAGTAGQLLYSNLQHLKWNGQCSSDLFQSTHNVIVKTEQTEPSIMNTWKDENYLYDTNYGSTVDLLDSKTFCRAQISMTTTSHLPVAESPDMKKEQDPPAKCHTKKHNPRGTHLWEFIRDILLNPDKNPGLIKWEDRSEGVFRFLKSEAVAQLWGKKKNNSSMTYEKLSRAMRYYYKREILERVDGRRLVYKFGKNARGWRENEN
How it was run: as §1

SPI1 = SPI1 (Homo sapiens, UniProt P17947 1-270)
How it was run: as §1

SPIB = SPIB (Homo sapiens, UniProt Q01892 1-262)
How it was run: as §1

ELK3 = target: T6, ELK3 (Homo sapiens, UniProt P41970 1-407)
T6 sequence: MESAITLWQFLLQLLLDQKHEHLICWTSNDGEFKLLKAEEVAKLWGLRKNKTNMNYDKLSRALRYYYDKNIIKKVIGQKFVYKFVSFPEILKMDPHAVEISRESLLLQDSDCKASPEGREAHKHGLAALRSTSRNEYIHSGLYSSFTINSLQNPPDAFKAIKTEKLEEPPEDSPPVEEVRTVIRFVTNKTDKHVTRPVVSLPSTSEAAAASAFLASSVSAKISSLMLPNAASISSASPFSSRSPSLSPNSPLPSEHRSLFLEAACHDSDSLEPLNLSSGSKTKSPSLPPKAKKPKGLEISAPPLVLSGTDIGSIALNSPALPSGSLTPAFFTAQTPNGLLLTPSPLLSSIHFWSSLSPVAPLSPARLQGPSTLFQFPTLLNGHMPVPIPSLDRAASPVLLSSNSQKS
How it was run: as §1

ELF1, sequence (P32519 whole entry): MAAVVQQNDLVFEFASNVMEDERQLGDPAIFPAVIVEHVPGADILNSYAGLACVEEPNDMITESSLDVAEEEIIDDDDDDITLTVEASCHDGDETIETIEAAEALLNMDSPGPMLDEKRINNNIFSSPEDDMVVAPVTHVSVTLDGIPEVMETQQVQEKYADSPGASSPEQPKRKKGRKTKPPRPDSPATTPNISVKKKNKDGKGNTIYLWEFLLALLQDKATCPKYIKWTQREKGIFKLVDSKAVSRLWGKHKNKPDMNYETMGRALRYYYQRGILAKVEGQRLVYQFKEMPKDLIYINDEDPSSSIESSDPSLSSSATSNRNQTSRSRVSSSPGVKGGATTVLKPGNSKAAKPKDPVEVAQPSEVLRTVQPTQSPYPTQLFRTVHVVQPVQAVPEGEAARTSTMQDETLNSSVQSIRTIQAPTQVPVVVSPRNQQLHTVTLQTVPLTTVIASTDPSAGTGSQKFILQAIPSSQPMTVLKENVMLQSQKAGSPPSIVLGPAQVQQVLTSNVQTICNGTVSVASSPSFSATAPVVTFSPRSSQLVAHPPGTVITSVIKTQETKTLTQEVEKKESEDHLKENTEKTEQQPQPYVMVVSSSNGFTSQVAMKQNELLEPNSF
SPIB, sequence (Q01892 whole entry): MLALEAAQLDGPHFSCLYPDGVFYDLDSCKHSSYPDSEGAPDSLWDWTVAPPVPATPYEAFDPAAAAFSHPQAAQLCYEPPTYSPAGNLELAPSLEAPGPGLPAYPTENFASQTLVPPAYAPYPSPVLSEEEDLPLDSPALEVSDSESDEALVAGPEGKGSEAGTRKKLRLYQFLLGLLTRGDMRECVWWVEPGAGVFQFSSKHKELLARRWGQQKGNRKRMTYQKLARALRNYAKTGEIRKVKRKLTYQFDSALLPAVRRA

| Sequence | binding signal (FLI1) | binding signal (ELK1) | binding signal (GABPA) | binding signal (ERG) | binding signal (ELF1) | binding signal (EHF) | binding signal (SPI1) | binding signal (SPIB) | binding signal (ELK3) |
| --- | --- | --- | --- | --- | --- | --- | --- | --- | --- |
| TTTCTG | 1.4 fold enrichment (6-mer frequency, TF over GST control) | 1.35 fold enrichment (6-mer frequency, TF over GST control) | 1.36 fold enrichment (6-mer frequency, TF over GST control) | 1.33 fold enrichment (6-mer frequency, TF over GST control) | 1.34 fold enrichment (6-mer frequency, TF over GST control) | 1.38 fold enrichment (6-mer frequency, TF over GST control) | 1.42 fold enrichment (6-mer frequency, TF over GST control) | 1.3 fold enrichment (6-mer frequency, TF over GST control) | 1.46 fold enrichment (6-mer frequency, TF over GST control) |
| AGTTAA | 1.02 fold enrichment (6-mer frequency, TF over GST control) | 1.09 fold enrichment (6-mer frequency, TF over GST control) | 1.05 fold enrichment (6-mer frequency, TF over GST control) | 1.12 fold enrichment (6-mer frequency, TF over GST control) | 1.01 fold enrichment (6-mer frequency, TF over GST control) | 1.08 fold enrichment (6-mer frequency, TF over GST control) | 1.13 fold enrichment (6-mer frequency, TF over GST control) | 1.08 fold enrichment (6-mer frequency, TF over GST control) | 1.04 fold enrichment (6-mer frequency, TF over GST control) |
| GACATC | 1.36 fold enrichment (6-mer frequency, TF over GST control) | 1.4 fold enrichment (6-mer frequency, TF over GST control) | 1.31 fold enrichment (6-mer frequency, TF over GST control) | 1.27 fold enrichment (6-mer frequency, TF over GST control) | 1.21 fold enrichment (6-mer frequency, TF over GST control) | 1.35 fold enrichment (6-mer frequency, TF over GST control) | 1.26 fold enrichment (6-mer frequency, TF over GST control) | 1.3 fold enrichment (6-mer frequency, TF over GST control) | 1.38 fold enrichment (6-mer frequency, TF over GST control) |
| GAAACA | 1.38 fold enrichment (6-mer frequency, TF over GST control) | 1.4 fold enrichment (6-mer frequency, TF over GST control) | 1.22 fold enrichment (6-mer frequency, TF over GST control) | 1.32 fold enrichment (6-mer frequency, TF over GST control) | 1.35 fold enrichment (6-mer frequency, TF over GST control) | 1.45 fold enrichment (6-mer frequency, TF over GST control) | 1.3 fold enrichment (6-mer frequency, TF over GST control) | 1.36 fold enrichment (6-mer frequency, TF over GST control) | 1.38 fold enrichment (6-mer frequency, TF over GST control) |
| CCGTAT | 1.22 fold enrichment (6-mer frequency, TF over GST control) | 1.36 fold enrichment (6-mer frequency, TF over GST control) | 1.31 fold enrichment (6-mer frequency, TF over GST control) | 1.2 fold enrichment (6-mer frequency, TF over GST control) | 1.26 fold enrichment (6-mer frequency, TF over GST control) | 1.14 fold enrichment (6-mer frequency, TF over GST control) | 1.26 fold enrichment (6-mer frequency, TF over GST control) | 1.31 fold enrichment (6-mer frequency, TF over GST control) | 1.32 fold enrichment (6-mer frequency, TF over GST control) |
| TTTCCT | 2.49 fold enrichment (6-mer frequency, TF over GST control) | 2.32 fold enrichment (6-mer frequency, TF over GST control) | 2.32 fold enrichment (6-mer frequency, TF over GST control) | 2.72 fold enrichment (6-mer frequency, TF over GST control) | 2.19 fold enrichment (6-mer frequency, TF over GST control) | 2.4 fold enrichment (6-mer frequency, TF over GST control) | 2.33 fold enrichment (6-mer frequency, TF over GST control) | 2.52 fold enrichment (6-mer frequency, TF over GST control) | 2.53 fold enrichment (6-mer frequency, TF over GST control) |
| CTTTCT | 1.6 fold enrichment (6-mer frequency, TF over GST control) | 1.6 fold enrichment (6-mer frequency, TF over GST control) | 1.5 fold enrichment (6-mer frequency, TF over GST control) | 1.53 fold enrichment (6-mer frequency, TF over GST control) | 1.55 fold enrichment (6-mer frequency, TF over GST control) | 1.53 fold enrichment (6-mer frequency, TF over GST control) | 1.67 fold enrichment (6-mer frequency, TF over GST control) | 1.48 fold enrichment (6-mer frequency, TF over GST control) | 1.65 fold enrichment (6-mer frequency, TF over GST control) |
| CATTAT | 1.19 fold enrichment (6-mer frequency, TF over GST control) | 1.13 fold enrichment (6-mer frequency, TF over GST control) | 1.06 fold enrichment (6-mer frequency, TF over GST control) | 1.15 fold enrichment (6-mer frequency, TF over GST control) | 1.16 fold enrichment (6-mer frequency, TF over GST control) | 1.18 fold enrichment (6-mer frequency, TF over GST control) | 1.11 fold enrichment (6-mer frequency, TF over GST control) | 1.18 fold enrichment (6-mer frequency, TF over GST control) | 1.13 fold enrichment (6-mer frequency, TF over GST control) |
